In the library only some 0.65% were active in any assay of this set; here they are far more common.
SARS PLpro yeast-1: inhibitors of SARS-CoV papain-like protease in yeast. S. cerevisiae expressing SARS-CoV PLpro, growth rescue. Potency, µM (series often up to 32.9 µM), inactives show at the highest dose activity, positive = growth rescue, usual class: activators. actives 0.19% (n = 330,000); note: potency is the fitted concentration of half-maximal effect; 0% is about no effect; nearly all actives have a fitted effect of over 55% in size
NS1 function inh: influenza NS1 inhibition. actives 0.4% (n = 270,000). Potency, µM (titrated, usually from 46.1 µM), inactives show top-dose activity, positive = more growth; note: potency is the fitted concentration of half-maximal effect; actives are rising curves; nearly all actives have a fitted effect of over 50% in size
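Compounds were scored for reversing the slow growth caused by influenza A NS1 in S. cerevisiae, measured by optical density at 600 nm. Assay medium contained 2% galactose at pH 6.0; NS1-free yeast of the same strain were the positive control.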
AMA1 RON2 block: disrupts binding of P. falciparum AMA1 to RON2; Potency, µM (series often up to 58.2 µM), for inactives: top-dose activity change, negative = inhibition, hits mostly inhibitors; AlphaScreen AMA1-biotinylated RON2 peptide binding; actives 0.2% (n = 360,000); AID 720542; active = well fitted inhibition curve with a large enough effect; inconclusive = small, poorly fitted or top-dose-only effect; inactive = no such curve, though single readings can be large or run the other way;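 note: potency is the fitted concentration of half-maximal effect; 0% = vehicle wells and -100% = peptide control; nearly all actives have a fitted effect of over 45% in size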
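AMA1 (3D7) with his tag at 25 nM final met compounds first, then biotinylated RON2 peptide at 25 nM; detection used donor plus acceptor beads, 10 µg/mL apiece, read by AlphaScreen after 30 min at room temperature.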
SARS PLpro yeast-2: Rescues yeast growth by inhibiting SARS-CoV PLpro; actives 19% (n = 1,000); yeast expressing SARS-CoV PLpro, growth phenotype rescue; calls only; shares compounds with SARS PLpro yeast-1; call rule not given here
* marks the source's active call; other numbers are inactive results; i = inactive; ? = inconclusive; / = no result given; + = active, no number; [ ] = remark or other dose. Unless noted, calls come from the whole dose curve.

SMILES | SARS PLpro yeast-1 | NS1 function inh | AMA1 RON2 block | SARS PLpro yeast-2
Cc1ccc2c(c1)C(c1ccccc1)N(C(=O)c1ccc(Br)o1)CC(=O)N2 (configuration not stated) | 5% | 25% | -20% | /
CC1CN(C2CCCCC2)C(=S)NC1=O (configuration not stated) | / | / | 17% | /
N#Cc1ccc2c(c1)C[C@]1(CCCCN3C(=O)c4ccccc4C3=O)OC3=C(C(=O)OC4(CCCCC4)C3)C2O1 | -3%[6.58 µM] | -5% | / | /
COc1cc(OC)cc(C(=O)NC(=S)NNC(=O)c2cnccn2)c1 | / | 3% | 20% | i
COc1ccc(CN2CCN(CCSc3ccc(C)cc3)CC2)c(OC)c1OC | -6% | 8% | ? | /
COc1ccc(Cc2nnc(N/N=C/c3ccc(O)cc3O)[nH]c2=O)cc1OC | 6.3µM* | ? | -29% | i
c1ccc2cc(NCNc3ccc4ccccc4c3)ccc2c1 | / | -40% | / | /
Cc1c(NC(=O)C(C)OC(=O)c2ccc(NC(=O)CC#N)cc2)c(=O)n(-c2ccccc2)n1C (configuration not stated) | -2% | / | 18% | /
Cc1ccc(S(=O)(=O)N2CC(O)CC2C(=O)OCc2nc3sc(C)c(C)c3c(=O)[nH]2)cc1 (configuration not stated) | ? | 19% | 18% | i
Cc1ccc(NS(=O)(=O)c2ccc(N3CCN(c4ccc(O)cc4)CC3)c([N+](=O)[O-])c2)c(C)c1 | -64% | 16% | ? | /
COc1ccc(-c2ccnc3nc(-n4cccc4)nn23)cc1 | 11% | ? | -25% | /
COc1ccc(C(=O)N/C(=C\c2ccco2)C(=O)NCCCn2ccnc2)cc1 | -8% | -2% | -1% | /
CC(=O)c1cccc(-c2ccnc3c2CC(C(=O)Nc2ccccc2)O3)c1 (configuration not stated) | / | / | 0% | /
Cc1ccc(Nc2nc(NCCCN3CCOCC3)nc(N)c2[N+](=O)[O-])cc1 | ? | -6% | -5% | i
Cc1nnc2n(-c3ccccc3)c(=O)c3c4c(sc3n12)COC(C)(C)C4 | ? | 7% | 12% | i
CCC(Oc1ccccc1)C(=O)Nc1cc(C)on1 (configuration not stated) | -2% | 5% | -20% | /
CCn1c(=O)c2ccccc2n(Cc2ccc([N+](=O)[O-])cc2)c1=O | 4% | -12% | -4% | /
CCCCN(C(=O)CSc1nnc(-c2ccc(OC)cc2)n1C(C)C)c1c(N)n(Cc2ccccc2)c(=O)[nH]c1=O | -11% | -5% | -6% | /
COc1ccc(C(=O)NC(CCSC)C(=O)NCc2nnc3ccccn23)cc1 (configuration not stated) | -1% | / | -15% | /
CC(=O)Nc1ccc(NC(=O)C(C)OC(=O)c2c(NC(C)=O)sc(C)c2C)cc1 (configuration not stated) | ? | / | -1% | i
CC1CCCN(c2nc3c(c(=O)[nH]c(=O)n3C)n2CCCc2ccccc2)C1 (configuration not stated) | ? | -57% | -4% | i
O=C(O)Cn1c(=O)oc2cc(S(=O)(=O)NC3CCCCC3)ccc21 | / | 1% | / | /
CCc1nnc(NC(=O)CSc2nccn2-c2cccc(C)c2)s1 | 13µM* | -16% | 0% | i
ClCc1nnc(-c2cc3c(s2)CCCC3)o1 | ? | / | 11% | i
CCC(=O)NC(c1ccc(C)cc1)c1ccc2cccnc2c1O (configuration not stated) | ? | -25% | -48% | i
SMILES | SARS PLpro yeast-1 | NS1 function inh | AMA1 RON2 block | SARS PLpro yeast-2
O=C(Cc1ccc(Cl)cc1)Nc1ccc(S(=O)(=O)N2CCOCC2)cc1 | -1% | -4% | -3% | /
COC(=O)Cn1ncc(N2CC(C)OC(C)C2)c(Cl)c1=O (configuration not stated) | 3% | 9% | 4% | /
CCCCN(C(=O)CSc1nnc(-c2ccc(OC)cc2)n1CC)c1c(N)n(Cc2ccccc2)c(=O)[nH]c1=O | ? | ? | -5% | i
Cc1cc(C)c(C)c(S(=O)(=O)Nc2ccccc2C(=O)NCCCN2CCOCC2)c1C | 1% | / | -4% | /
O=Cc1c(Sc2ccccc2)nc2ccccn2c1=O | ? | -52% | 2% | i
Cc1ccc(/C=C/C(=O)c2ccccc(=O)c2O)cc1C | ? | -63% | 62% | ?
C[C@@H]1CN([C@H](C)CO)C(=O)CCCn2nncc2CO[C@@H]1CN(C)C(=O)c1cc(-c2ccccc2)on1 | / | / | 4% | /
COc1ccc(S(=O)(=O)N2CCN(Cc3ccc(Cl)cc3)CC2)cc1 | -1% | -20% | -22% | /
c1cncc(CNc2ncnc3ccc(-c4ccc5c(c4)OCCO5)cc23)c1 | 6% | / | / | /
O=C(Cn1cnc([N+](=O)[O-])n1)N/N=C/c1cccc2ccccc12 | ? | -2% | -4% | i
COCC#Cc1cnc2c(c1)C(=O)N([C@H](C)CO)C[C@H](C)[C@@H](CN(C)S(=O)(=O)c1ccccc1)O2 | / | / | -10% | /
